# Where “and” joins values, the source holds several entries; their conditions need not be identical. Equal values may be shown once. Results filed as inconclusive are left out. A call without a number means that no potency is given here. Calls of active or inactive are those of the source. Calls follow the shape of the dose curve; as a rule, active = well fitted curve in the direction sought with a large enough effect; inconclusive = small, poorly fitted or top-dose-only effect, or another doubt; inactive = no such curve, though single readings can be large; an effect the other way counts as inactive or inconclusive.
# Experiments:
# [1] = Viability qHTS for spleen associated tyrosine kinase inhibitor (SYKi) naive MV4-11 cells (AID 1963823); also: nearly all actives have a fitted effect of over 40% in size
# How it was run: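 Compounds were dispensed acoustically onto plates, MV4-11 cells (SYKi-naive) added at 500 per well, and plates incubated 72 hr at 37 C. CellTiter-Glo was added and luminescence measured after 10 min.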
# [2] = Viability qHTS for spleen associated tyrosine kinase inhibitor (SYKi) drug resistant MV4-11 cells (AID 1963824); also: nearly all actives have a fitted effect of over 35% in size
# How it was run: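 SYK inhibitor-resistant MV4-11 AML cells, 500 per well, added to predispensed compounds and incubated 72 hr at 37 C, 5% CO2. Viability measured by CellTiter-Glo luminescence after 10 min at room temperature.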
# [3] = Quantitative highthroughput screen to assess conditional lethalithy of NOMO1 cells grown in RPMI1640 with untreated serum (RPMI+s) (AID 1963876); also: nearly all actives have a fitted effect of over 35% in size
# How it was run: (§1)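 Each medium arm—HPLM with 10% dialyzed FBS, or RPMI1640 with 5 mM glucose and 10% untreated or dialyzed FBS—was screened against an 11-point, 3-fold compound titration for 48 h at 37 °C, with CellTiter-Glo luminescence as endpoint.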
# [4] = Quantitative highthroughput screen to assess conditional lethalithy of NOMO1 cells grown in RPMI1640 with dialyzed fetal bovine serum (RPMI+ds) (AID 1963877); also: nearly all actives have a fitted effect of over 30% in size; as to Viability: series mostly up to about 46 µM
# How it was run: as §1
# [5] = Quantitative highthroughput screen to assess conditional lethalithy of P12 Ichikawa cells grown in Human Plasma-Like Medium with dialyzed fetal bovine serum (HPLM+ds) (AID 1963879); settings: Potency: viability; also: nearly all actives have a fitted effect of over 35% in size; as to Viability: series mostly up to about 46 µM
# How it was run: as §1
# [6] = Quantitative highthroughput screen to assess conditional lethalithy of SEM cells grown in Human Plasma-Like Medium with dialyzed fetal bovine serum (HPLM+ds) (AID 1963882); also: nearly all actives have a fitted effect of over 35% in size; as to Viability: series mostly up to about 46 µM
# How it was run: as §1
# [7] = Quantitative highthroughput screen to assess conditional lethalithy of SEM cells grown in RPMI1640 with unreated serum (RPMI+s) (AID 1963883); also: nearly all actives have a fitted effect of over 35% in size
# How it was run: as §1
# [8] = Quantitative highthroughput screen to assess conditional lethalithy of NOMO1 cells grown in Human Plasma-Like Medium with dialyzed fetal bovine serum (HPLM+ds) (AID 1963878); also: nearly all actives have a fitted effect of over 35% in size
# How it was run: as §1
# [9] = Quantitative highthroughput screen to assess conditional lethalithy of P12 Ichikawa cells grown in RPMI1640 with dialyzed fetal bovine serum (RPMI+ds) (AID 1963880); settings: Potency: P12-Ichikawa viability; also: nearly all actives have a fitted effect of over 35% in size
# How it was run: as §1
# [10] = Quantitative highthroughput screen to assess conditional lethalithy of P12 Ichikawa cells grown in RPMI1640 with untreated serum (RPMI+s) (AID 1963881); settings: Potency: viability; also: nearly all actives have a fitted effect of over 35% in size; as to Viability: series mostly up to about 46 µM
# How it was run: as §1
# [11] = Quantitative highthroughput screen to assess conditional lethalithy of SEM cells grown in RPMI1640 with dialyzed fetal bovine serum (RPMI+ds) (AID 1963884); also: nearly all actives have a fitted effect of over 35% in size; as to Viability: series mostly up to about 46 µM
# How it was run: as §1
# [12] = Cellular viability qHTS for adrenocortical cancer (ACC) cell line SW-13 (AID 1963989); settings: SW-13 ACC cells viability, CellTiter-Glo, 48 h; activity (max response): stronger effect = lower value; also: nearly all actives have a fitted effect of over 65% in size;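 as to activity (max response): cells grown in serum-free medium with ITS supplement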
# How it was run: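 Viability was read as CellTiter-Glo luminescence after 48 h compound treatment (up to 46 uM final) of SW-13 cells grown serum-free; titration curves were fit with a four-parameter logistic model to give IC50 and efficacy.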
# [13] = Cellular viability qHTS for adrenocortical cancer (ACC) cell line NCI-H295R (AID 1963990); also: nearly all actives have a fitted effect of over 60% in size
# How it was run: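 CellTiter-Glo ATP luminescence, read 48 h after compound addition, measured viability of NCI-H295R adrenocortical cells grown serum-free with ITS. Final concentrations spanned up to 46 uM. Data normalized to DMSO and doxorubicin, fitted for IC50 and maximal response.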
# Potency is read from the fitted curve at half-maximal effect.
Compound,Potency [1],Potency [2],Potency [3],Potency [4],Potency [5],Potency [6],Potency [7],Potency [8],Potency [9],Potency [10],Potency [11],activity (max response) [12],Potency [13],Potency [12]
NCC(=O)Nc1ccc(-n2nc(C(F)(F)F)cc2-c2ccc3c(ccc4ccccc43)c2)cc1,5.8 µM (active) and 5.9 µM (active),2.91 µM (active) and 4.68 µM (active),inactive,9.35 µM (active),2.96 µM (active),inactive,inactive,–,–,–,–,–,–,–
CC(C)c1cc(C(C)C)c(CC(=O)NS(=O)(=O)Oc2c(C(C)C)cccc2C(C)C)c(C(C)C)c1,11.6 µM (active),4.68 µM (active),inactive,–,inactive,inactive,inactive,inactive,inactive,inactive,inactive,-25.2% (inactive),–,–
Cc1onc(-c2ccccc2Cl)c1C(=O)N[C@@H]1C(=O)N2[C@@H]1SC(C)(C)[C@@H]2C(=O)O,inactive,inactive,inactive,–,inactive,inactive,inactive,inactive,inactive,inactive,inactive,0.896% (inactive),inactive,–
c1coc(CNc2ncnc3nc[nH]c23)c1,inactive,18.6 µM (active),inactive,–,inactive,inactive,inactive,inactive,inactive,inactive,inactive,-0.681% (inactive),–,–
Cc1ccc(S(=O)(=O)N[C@@H](Cc2ccccc2)C(=O)CCl)cc1,9.34 µM (active),8.33 µM (active),inactive,inactive,–,–,–,–,–,–,–,–,22.4 µM (active),–
CC[C@H](C)n1cc(C)c2c(C(=O)NCc3c(C)cc(C)[nH]c3=O)cc(-c3ccc(N4CCNCC4)nc3)cc21,7.42 µM (active),10.5 µM (active),inactive,–,inactive,inactive,inactive,–,inactive,inactive,inactive,–,28.2 µM (active),–
NC(CO)(CO)CCc1ccc(Sc2cccc(OCc3ccccc3)c2)cc1Cl,7.42 µM (active),3.72 µM (active),13.2 µM (active),–,7.43 µM (active),–,–,7.43 µM (active),14.8 µM (active),10.5 µM (active),–,–,3.98 µM (active),–
COc1cc2nccc(Oc3ccc(NC(=O)Nc4cc(C)on4)c(Cl)c3)c2cc1OC,0.372 µM (active),0.833 µM (active),inactive,–,–,–,3.32 µM (active),inactive,–,–,4.69 µM (active),–,–,11.2 µM (active)
CCCn1c(=O)c2[nH]c(-c3cnn(Cc4cccc(C(F)(F)F)c4)c3)nc2n(CC)c1=O,inactive,inactive,6.62 µM (active),–,inactive,inactive,inactive,–,4.18 µM (active),0.418 µM (active),inactive,6% (inactive),inactive,–
COc1cc(NS(=O)(=O)c2ccc(N)cc2)nc(OC)n1,inactive,inactive,inactive,–,inactive,–,inactive,inactive,inactive,inactive,inactive,-1.49% (inactive),inactive,–
Cc1ccc(C(=O)N(CCCN)[C@@H](c2nc3cc(Cl)ccc3c(=O)n2Cc2ccccc2)C(C)C)cc1,0.0042 µM (active),0.0037 µM (active),0.0013 µM (active),–,0.0013 µM (active),0.0012 µM (active),0.0012 µM (active),–,0.0021 µM (active),0.0013 µM (active),–,–,0.0794 µM (active),0.01 µM (active)
CCc1cc(C(N)=S)ccn1,inactive,inactive,inactive,–,14.8 µM (active),–,–,inactive,8.33 µM (active),inactive,7.43 µM (active),3.73% (inactive) and -4.72% (inactive),inactive,–
C[C@@]1(c2cc(-c3cncnc3)c(F)cc2F)CCSC(N)=N1,inactive,23.5 µM (active),1.66 µM (active),–,10.5 µM (active),–,–,3.72 µM (active),16.6 µM (active),11.8 µM (active),16.6 µM (active),-2.1% (inactive),inactive,–

# Reference: PubChem BioAssay (NCATS)
